An excerpt weighted towards active compounds, which were near 2.3% of everything screened.
Tau fluor cs: Counterscreen qHTS for Inhibitors of Tau Fibril Formation, Fluorescence Polarization; tau K18 P301L Alexa594 fluorescence, heparin fibrillization; Potency, µM (top dose mostly 57.7 µM), inactives show at the top dose activity change, negative = decrease; hit rate 0.93% among 280,000; AID 1463, 2008; note: potency is the fitted concentration of half-maximal effect; nearly all actives have a fitted effect of over 55% in size
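Human tau K18 P301L (15 uM unlabeled, 0.24 uM Alexa 594-labeled) in 100 mM sodium acetate pH 7 with 20 uM heparin, 6 hr at 37 C. ThT 30 uM added, 1 hr ambient; Alexa 594 FP and total fluorescence read at 555/632 nm.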
USP1-UAF1 inh: Inhibitors of USP1/UAF1: Primary Screen. recombinant USP1/UAF1, Ub-Rhodamine cleavage fluorescence. Ubiquitin carboxyl-terminal hydrolase 1 (Homo sapiens), O94782. hit rate 0.23% among 390,000. Potency, µM (series often up to 57.1 µM), for inactives: at the highest dose activity change, negative = inhibition, usual class: inhibitors; note: potency is the fitted concentration of half-maximal effect; nearly all actives have a fitted effect of over 60% in size
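Step one: compound is pinned into 1nM USP1/UAF1 in HEPES pH 7.8 buffer with TCEP. Step two: 15 min room-temperature incubation. Step three: Ub-Rho (150nM final) starts cleavage, tracked by fluorescence over six one-minute reads.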
Coupling enz: qHTS Assay for Inhibitors of Fructose-1,6-bisphosphate Aldolase from Giardia Lamblia: Coupling assay counterscreen; coupling enzyme system counterscreen, AmpLite Red fluorescence; activity change, negative = inhibition, % at 58.2 µM, hits read low; hit rate 0.67% among 290,000; AID 2472, 2010; in the data active = activity change below about -30%
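Final compound at 57.5 uM, incubated 10 min at RT with coupling enzyme reagent (glyceraldehyde-3-phosphate), then 20 min with substrate and AmpLite Red detection. Fluorescence read at 525/598 nm; tests interference with the coupling assay, not aldolase inhibition.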
Tau fibril FP: qHTS for Inhibitors of Tau Fibril Formation, Fluorescence Polarization. AID 1468, 2008. Microtubule-associated protein tau (Homo sapiens), P10636. Potency, µM (highest dose often 57.7 µM), for inactives: at the highest dose activity, negative = inhibition, most hits filed as inhibitors. hit rate 0.39% among 280,000. K18 P301L tau heparin fibrillization, Alexa594 FP, 6 h; note: potency is the fitted concentration of half-maximal effect; nearly all actives have a fitted effect of over 55% in size
Target sequence (P10636 561-689 P618L limits assumed): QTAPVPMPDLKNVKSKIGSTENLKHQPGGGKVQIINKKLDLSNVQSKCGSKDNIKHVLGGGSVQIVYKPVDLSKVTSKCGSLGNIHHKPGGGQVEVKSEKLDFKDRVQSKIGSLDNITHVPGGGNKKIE
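Heparin (20 uM) drove fibril formation of recombinant tau K18 P301L, 15 uM unlabeled with 0.24 uM Alexa 594 label, for 6 hr at 37 C in 100 mM sodium acetate pH 7. Fluorescence polarization (555/632 nm) read 1 hr after 30 uM ThT.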
Tau fibril ThT: qHTS for Inhibitors of Tau Fibril Formation, Thioflavin T Binding; Microtubule-associated protein tau (Homo sapiens), P10636; recombinant tau K18 P301L, heparin-induced fibrillization, ThT fluorescence; Potency, µM (top dose mostly 57.4 µM), for the others: top-dose activity, negative = inhibition, hits mostly inhibitors; hit rate 2.1% among 270,000; AID 1460, 2008; note: potency is the fitted concentration of half-maximal effect; nearly all actives have a fitted effect of over 55% in size
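Using a mix of unlabeled (15 uM) and Alexa 594-labeled (0.24 uM) tau K18 P301L, heparin-triggered fibrillization over 6 hr at 37 C was scored by ThT fluorescence.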
Active calls of the source: *; i = inactive; ? = inconclusive; . = no result given; [ ] = remark or other dose. Unless noted, calls come from the whole dose curve; as a rule, active = well fitted curve in the direction sought with a large enough effect; inconclusive = small, poorly fitted or top-dose-only effect, or another doubt; inactive = no such curve, though single readings can be large; an effect the other way counts as inactive or inconclusive. % is set by controls: 0 for no effect and ±100 for the full control effect.

SMILES | Tau fluor cs | USP1-UAF1 inh | Coupling enz | Tau fibril FP | Tau fibril ThT
CC1(C)CC(=O)C(N=Nc2ccc3ncsc3c2)=C(O)C1 | -9.6% | -16.3% | 2.6 | 4.8% | ?
O=C1CC(C(=O)O)(c2ccccc2)c2cccc(F)c21 (centres undefined) | . | 0.0% | 1.3 | . | .
CCCN1C(=O)CC(=O)N=C1SCC(=O)Nc1ccccc1F | . | -16.4% | . | . | .
O=C(O)c1ccc(N/N=C/c2ccc(-c3cccc(Cl)c3)o2)cc1 | 20µM*[quencher] | -22.3% | 6.3 | 3.3% | .
COc1ccc(CCC(=O)OCc2csc(CC(=O)Nc3ccc(C)cc3)n2)cc1OC | . | -9.6% | . | . | .
Oc1ccc(N=Nc2ccc3c(c2)OCCO3)c2cccnc12 | ? | -22.8% | 1.5 | ? | 2µM*
CCc1ccc(NC(=O)C2CCCN2c2nn3c(=O)cc(C)nc3s2)cc1 (centres undefined) | . | -17.9% | -1.2 | . | .
COc1ccc(/C=C/C(=O)c2ccc(O)cc2O)cc1 | ? | . | 2.2 | -15.2% | 11.2µM*
CC(C)OCCCN1C=C2C(=O)C(C)(OC(=O)C3CCCC3)C(=O)C=C2C=C1c1ccsc1 (centres undefined) | ? | . | -40.7* | ? | ?
Cc1nc(-c2ccc(S(=O)(=O)Nc3ccc(Cl)c(C(F)(F)F)c3)cc2)co1 | ? | -21.7% | . | ? | 7.2%
O=C(CSc1nccn1C1CCCC1)Nc1ccc(C(F)(F)F)cc1 | -22.7% | -16.9% | . | -2.5% | -1.5%
Cc1ccc(NC(=O)CCn2cccn2)cc1Cl | -8.8% | -23.0% | . | -5.1% | -2.5%
CCCC(=O)C1=C(O)C(C(=O)OC)C(C)(C)CC1=Nc1ccc(N)cc1 (centres undefined) | -7.3% | -5.2% | 4.0 | -1.3% | -7.9%
Cc1ccc(/C=C/C(=O)Nc2ccc(Cl)cc2Cl)cc1 | 11.4% | -5.2% | . | 3.0% | 2.8%
O=C1C=C(Nc2ccccc2)c2ccccc2C1=O | -19.1% | 12.6µM* | -49.0* | -14.2% | ?
Cc1ccc(NC(=O)c2ccc(NCCCN3CCOCC3)c([N+](=O)[O-])c2)cc1Cl | ? | -7.0% | 2.8 | -1.1% | 12.6µM*
CC(=O)N1C[C@H]2CON(C)[C@H]2C[C@H]1c1ccc(-c2ccccc2)cc1 | . | -5.5% | . | . | .
CCOC(=O)c1c(C)[nH]c(C=Nc2ccccc2)c1O | -9.6% | . | -36.1* | -6.5% | ?
COc1cc(C(=O)Nc2cc3c(cc2C)n(C)c(=O)c(=O)n3C)cc(OC)c1OC | -7.7% | 0.6% | . | 4.5% | -13.7%
COc1cc2c(cc1OC)C(c1ccc(-c3ccc(Cl)c(Cl)c3)o1)=NCC2 | ? | -25.2% | 0.1 | 13.1% | 11.2µM*
O=C(CCc1ccc(S(=O)(=O)N2CCOCC2)cc1)N/N=C/c1ccc(O)c(O)c1O | -29.9% | -16.8% | -30.6* | ? | 25.1µM*
CC(C)N=c1scc(-c2ccco2)n1/N=C/c1ccc(O)c(O)c1 | 14.1µM*[quencher] | -21.4% | -4.7 | ? | 14.1µM*
Cc1ccc(C)c(NC(=O)C(c2ccccc2)N2CCOCC2)c1 (centres undefined) | -1.6% | 0.4% | 3.1 | 6.8% | 10.6%
Cn1cccc1/C=C1\CC(C(C)(C)C)C/C(=C\c2cccn2C)C1=O (centres undefined) | -15.5% | 11.2µM* | -11.2 | 8.9% | ?
COc1ccc(CNC(=O)c2cc3c(=O)n(Cc4cccs4)ccc3nc2C)cc1 | -9.5% | 10.1% | . | 11.0% | -11.2%
SMILES | Tau fluor cs | USP1-UAF1 inh | Coupling enz | Tau fibril FP | Tau fibril ThT
Cc1cccc(Nc2nc(N)c([N+](=O)[O-])c(NCc3ccco3)n2)c1 | ? | -15.0% | 2.4 | ? | ?
COc1ccc2nc(N=Nc3ccc(O)c4ccccc34)sc2c1 | ? | -13.5% | -4.2 | -14.7% | 2.51µM*
Oc1ccc(Br)cc1-c1cc(-c2ccc(Cl)cc2)n[nH]1 | ? | -13.3% | -0.3 | ? | ?
Cc1ccc(/C=C2/SC(=O)NC2=S)o1 | ? | -27.0% | -17.3 | 10µM* | 4.47µM*
Oc1[nH]c2ccccc2c1C=Nc1ccc2c(c1)OCO2 | ? | -17.8% | -2.4 | 12.4% | 7.94µM*
Cc1[nH]n(-c2ccccc2)c(=S)c1C=Nc1ccc([N+](=O)[O-])cc1 | -19.0% | -7.4% | -5.4 | ? | 25.1µM*
NS(=O)(=O)c1ccc(N=Nc2ccc(=O)[nH]c2O)cc1 | -16.1% | ? | -32.0* | -22.1% | 15.8µM*
COc1ccccc1C(=O)NCCSc1c(C)[nH]c2ccccc12 | 15.8µM*[quencher] | -12.7% | . | 2.5% | ?
O=C(/C(=N/N=C/c1ccc(O)c(O)c1O)c1ccccc1)c1ccccc1 | 6.9% | ? | -40.4* | -2.8% | 10.1%
Brc1ccc2ncnc(Nc3ccc(N4CCOCC4)cc3)c2c1 | ? | -8.6% | -4.0 | 9.9% | 8.91µM*
Cc1ccc(/C=N/NC(=O)CCCOc2ccc(Cl)cc2Cl)cc1 | -23.9% | -22.4% | -11.4 | ? | -10.9%
O=C(OCn1ncc(Br)c(Br)c1=O)c1ccc(F)cc1 | -5.7% | ? | -0.5 | ? | ?
COc1ccc(-c2nc3c4ccccc4n(CC(=O)N4CCN(c5ccccc5OC)CC4)c(=O)n3n2)cc1 | -16.2% | -9.0% | . | -9.4% | ?
COc1ccc(N/N=C(\C#N)C(N)=O)cc1 | -6.2% | -15.7% | -1.0 | 6.4% | ?
Cc1cccc(N2CC(C(=O)NCC3COc4ccccc4O3)CC2=O)c1C (centres undefined) | . | -8.8% | . | . | .
O=C(O)c1c(Cl)c(Cl)c(Cl)c(Cl)c1-c1c2cc(I)c(=O)c(I)c-2oc2c(I)c(O)c(I)cc12 | 1.58µM*[fluorescent] | . | 2.8 | -130.4% | 3.16µM*
CN(C)c1ccc(C(=S)Nc2ccccc2)cc1 | -23.1% | -9.3% | 3.1 | 1.3% | ?
N#Cc1ccc(OCC(O)CN2CCN(C(c3ccccc3)c3ccccc3)CC2)cc1 (centres undefined) | . | -24.3% | -1.0 | . | .
Cc1ccc(NC2=C/C(=N\S(=O)(=O)c3cccs3)c3ccccc3C2=O)c(C)c1 | ? | 2µM* | -2.1 | 2.0% | ?
COc1ccccc1-c1cn[nH]c1-c1ccc(OCc2ccccc2)cc1O | 11.2µM*[quencher] | -11.9% | -0.6 | ? | -12.8%
CCCC(=O)C1=C(N(C)c2ccccc2)CC(C)(C)CC1=O | . | -4.3% | -1.2 | . | .

Source: PubChem BioAssay
